Screening results: PubChem BioAssay, National Center for Advancing Translational Sciences (NCATS)
HPGD block – inhibitors of human 15-hydroxyprostaglandin dehydrogenase (HPGD) | P15428 | purified HPGD, NADH fluorescence kinetic, PGE2 substrate | Potency, µM, without a hit: top-dose activity change, negative = inhibition, hits mostly inhibitors | hit rate 4.3% among 150,000; active = well fitted inhibition curve with a large enough effect, not every such curve was filed as active; inconclusive = small, poorly fitted or top-dose-only effect, or another doubt; inactive = no such curve, though single readings can be large or run the other way
Target sequence (P15428 whole entry, looked up): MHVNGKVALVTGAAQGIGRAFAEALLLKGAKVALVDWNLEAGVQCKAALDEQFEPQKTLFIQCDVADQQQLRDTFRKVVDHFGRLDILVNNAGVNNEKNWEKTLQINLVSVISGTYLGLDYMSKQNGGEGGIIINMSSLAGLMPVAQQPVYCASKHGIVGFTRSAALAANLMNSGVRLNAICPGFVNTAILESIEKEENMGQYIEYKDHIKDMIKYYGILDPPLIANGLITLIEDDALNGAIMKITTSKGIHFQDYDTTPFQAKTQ
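NADH formation kinetics: reaction with 30 uM PGE2 and 1 mM NAD+ (final), 20 nM enzyme, Tris-HCl pH 8 with Tween 20, after 15 min compound preincubation at room temperature. Fluorescence change, last versus first of five reads.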
Tau fluor cs – counter-screen for tau fibril formation inhibitors. Potency, µM (top dose mostly 57.7 µM), for inactives: top-dose activity change, negative = decrease. hit rate 0.93% among 280,000. tau K18 P301L Alexa594 fluorescence, heparin fibrillization; also: nearly all actives have a fitted effect of over 55% in size
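Human tau K18 P301L (15 uM unlabeled, 0.24 uM Alexa 594-labeled) in 100 mM sodium acetate pH 7 with 20 uM heparin, 6 hr at 37 C. ThT 30 uM added, 1 hr ambient; Alexa 594 FP and total fluorescence read at 555/632 nm.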
Tau fibril ThT – blocks human tau fibril formation measured by thioflavin T. hit rate 2.1% among 270,000. P10636. Potency, µM (doses to about 57.4 µM), inactives show top-dose activity, negative = inhibition, hits mostly inhibitors. recombinant tau K18 P301L (four-repeat tau fragment), heparin-induced fibrillization, ThT fluorescence; also: nearly all actives have a fitted effect of over 55% in size
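Aggregation was driven by heparin (20 uM final) acting on recombinant tau […] bearing P301L in 100 mM sodium acetate pH 7; fibrils were detected with Thioflavin T.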
Tau FP inhib – blocks human tau fibril formation measured by polarization. AID 1468. Potency, µM (doses to about 57.7 µM), without a hit: at the highest dose activity, negative = inhibition, usual class: inhibitors. K18 P301L tau heparin fibrillization, Alexa594 FP, 6 h. hit rate 0.39% among 280,000; also: nearly all actives have a fitted effect of over 55% in size
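FP of Alexa 594-tau after heparin (20 uM) induction. Substrate: human K18 P301L, 15 uM unlabeled, 0.24 uM labeled. Buffer 100 mM sodium acetate pH 7. 6 hr, 37 C.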
ALDH1A1 inh – inhibitors of human aldehyde dehydrogenase 1A1. P00352. Purified ALDH1A1, NADH fluorescence, propionaldehyde substrate. Potency, µM (series often up to 75.3 µM), inactives show top-dose activity, negative = inhibition, usual class: inhibitors. hit rate 7.3% among 220,000; active = well fitted inhibition curve with a large enough effect, not every such curve was filed as active; inconclusive = small, poorly fitted or top-dose-only effect, or another doubt; inactive = no such curve, though single readings can be large or run the other way;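 also: plate controls were no enzyme wells and a reference inhibitor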
Target sequence (P00352 whole entry, looked up): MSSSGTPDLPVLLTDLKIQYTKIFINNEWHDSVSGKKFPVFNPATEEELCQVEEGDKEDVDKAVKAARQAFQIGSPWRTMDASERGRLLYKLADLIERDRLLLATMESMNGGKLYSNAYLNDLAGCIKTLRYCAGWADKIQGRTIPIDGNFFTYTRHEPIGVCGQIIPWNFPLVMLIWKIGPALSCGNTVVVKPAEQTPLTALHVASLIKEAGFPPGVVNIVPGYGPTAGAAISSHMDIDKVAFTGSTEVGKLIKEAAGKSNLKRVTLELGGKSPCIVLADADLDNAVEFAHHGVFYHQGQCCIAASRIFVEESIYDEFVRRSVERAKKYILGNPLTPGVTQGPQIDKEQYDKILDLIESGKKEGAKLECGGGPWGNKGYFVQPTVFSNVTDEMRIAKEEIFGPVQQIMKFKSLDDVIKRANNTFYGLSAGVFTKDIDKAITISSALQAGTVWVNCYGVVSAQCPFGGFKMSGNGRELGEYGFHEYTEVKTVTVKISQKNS
KDM4E inh – JMJD2E (human) inhibition. B2RXH2. JMJD2E catalytic domain, FDH-coupled NADH fluorescence (FDH is formaldehyde dehydrogenase). Potency, µM (titrated, usually from 57.1 µM), inactives show top-dose activity change, negative = inhibition, actives largely listed as inhibitors. hit rate 1.6% among 230,000. AID 2147; active = well fitted inhibition curve with a large enough effect, not every such curve was filed as active; inconclusive = small, poorly fitted or top-dose-only effect, or another doubt; inactive = no such curve, though single readings can be large or run the other way;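 also: 0% = wells with enzyme and -100% = buffer wells without enzyme; nearly all actives have a fitted effect of over 50% in size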
An asterisk follows results filed as active; ? = inconclusive; · = no result shown; [ ] = another dose, or the depositor's remark. Sampled rows, rich in hits. Any-hit rate of the full collection: about 9.9%. Unless noted, calls follow the shape of the dose curve; as a rule, active = well fitted curve in the direction sought with a large enough effect; inconclusive = small, poorly fitted or top-dose-only effect, or another doubt; inactive = no such curve, though single readings can be large; an effect the other way counts as inactive or inconclusive. Unless noted, % is scaled to controls: 0 for no effect and ±100 for the full control effect; potency is read from the fitted curve at half-maximal effect.

SMILES | HPGD block | Tau fluor cs | Tau fibril ThT | Tau FP inhib | ALDH1A1 inh | KDM4E inh
Brc1ccc(/C=C/C=N/Nc2nc3ccccc3s2)cc1 | ? | 4% | 3% | 5% | ? | -4%
O=C1NC(=S)S/C1=C\C=C\c1ccc([N+](=O)[O-])o1 | · | -36% | · | -48% | · | 20µM*
CC(/C=C1\SC(=S)N(C(C(=O)O)C(C)C)C1=O)=C\c1ccccc1 (stereo unspecified) | · | -8% | 22µM* | -7% | ? | -16%
S=c1[nH]nc(-c2ccc3ccccc3n2)n1-c1cc(Cl)cc(Cl)c1 | ? | -21% | -7% | 6% | ? | -15%
O=C1CC(=O)N(CCc2ccccc2)C(=O)N1CCc1ccccc1 | -14% | -26% | 28µM* | ? | -12% | -12%
COc1ccc(CC(=O)c2c(O)cc(O)cc2O)cc1OC | 32µM* | ? | -12% | 7% | -6% | -10%
Cc1ccc(C2=NC(C)(C)N=C2SCC(=O)Nc2ccc(Cl)cc2)cc1 | -24% | ? | ? | ? | 22µM* | 2%
Cc1cnc(C(=O)OCC(=O)N2c3ccccc3CC2C)cn1 (stereo unspecified) | · | -2% | -2% | -3% | 1% | 3%
CCCN1CCC(=NNC(=O)CSc2cc(C)c(Br)cc2C)CC1 | 14µM* | 0% | 2% | 8% | ? | -1%
Clc1ccc(C2=NNC(=NCC3CCCO3)SC2)cc1 (stereo unspecified) | ? | 3% | 10% | 5% | 8.9µM* | 3%
CCN1C=C(Cc2cccs2)C2=C(C1)C(c1cccs1)C(C#N)=C(N)O2 (stereo unspecified) | -24% | -23% | 22µM* | -9% | 20µM* | ?
N#Cc1c(-c2ccc(Cl)cc2)ccn2nc(C3CCCCC3)nc12 | -12% | -17% | -12% | ? | ? | 2%
N#C/C(=C\c1ccc(Br)cc1)c1nc(-c2cc3cc(Br)ccc3oc2=O)cs1 | · | 3% | 3% | 2% | · | ·
COc1ccc(C(=O)N2CCN(C(=O)c3cc(OC)c(OC)c(OC)c3)CC2)cc1 | -16% | 9% | 14% | -2% | 14µM* | 0%
COc1ccc(C(c2sc3nc(C)nn3c2O)N2CCc3ccccc3C2)cc1 (stereo unspecified) | 22µM* | 2% | -13% | -5% | ? | ?
COc1ccc(Cl)cc1NC(=S)N(CCN1CCOCC1)C1CCN(C(C)=O)CC1 | · | -9% | -13% | -4% | 6% | 1%
Cc1cc(/C=N/Nc2ccc([N+](=O)[O-])cn2)c(C)n1-c1ccc(C(=O)O)cc1 | · | ? | 4.5µM* | ? | ? | -19%
CO[C@H]1COC(=O)CCC[C@@H](C)[C@H](OC)COC(=O)[C@H]2CCCN2C(=O)C/C=C\[C@@H]1C | · | -19%[11.6 µM] | -21%[11.5 µM] | 0%[11.6 µM] | 8%[13.5 µM] | ·
CC(=O)OCC1=C(C(=O)O)N2C(=O)[C@@H](NC(=O)CSc3ccncc3)[C@@H]2SC1 | -3% | · | · | · | 2%[20.9 µM] | 4%[25.5 µM]
O=c1cc(CCl)nc2sc3ccccc3n12 | · | -3% | -6% | 1% | 4% | -2%
CCCc1c2ccccc2nc2ccccc12 | ? | 1% | -1% | -9% | ? | ?
Cc1c(NC(=O)c2cc(-c3cccs3)on2)c(=O)n(-c2ccccc2)n1C | -7% | 0% | -7% | 3% | 32µM* | -1%
CC(C)CCc1noc(CN2CCN(c3ccc(Cl)cn3)CC2)n1 | · | -18% | -9% | 1% | 4µM* | -25%
Cc1ncc(CO)c(/C=N/NC(=S)Nc2cccc(Cl)c2)c1O | · | ? | ? | 8% | ? | ?
Cc1ccc(N2C(=O)CSC2=S)cc1C | · | -6% | ? | -4% | ? | -7%
SMILES | HPGD block | Tau fluor cs | Tau fibril ThT | Tau FP inhib | ALDH1A1 inh | KDM4E inh
Cc1ccc(C2C=C(c3ccccc3OC(F)F)Nc3ncnn32)cc1 (stereo unspecified) | ? | -10% | -10% | 1% | ? | ?
Cc1noc(C)c1COC(=O)c1cccc(S(=O)(=O)N2CCCCCC2)c1 | -2% | -25% | -18% | 0% | ? | -10%
CCCCNC(=O)c1sc2nc(C)cc(COC)c2c1-n1cccc1 | -9% | -13% | ? | 7% | ? | 3%
N#C/C(=C\c1ccccc1)c1ccccn1 | · | 1% | -6% | 10% | 3% | 0%
CC(=O)c1cccc(NC(=O)Cn2c(=O)c(CNc3ccc(C)cc3)cc3cc4c(cc32)OCCO4)c1 | · | 18µM*[quencher] | -17% | ? | · | ·
Cc1ccc(NC(=O)CN2C(=O)S/C(=C\c3cccn3C)C2=O)cc1 | 14% | -14% | -1% | -10% | 1% | 10%
O=C(Cc1n[nH]c(=O)[nH]c1=O)N/N=C/CCc1ccccc1 | · | -10% | -10% | 2% | · | ?
CC(C)c1ccc(O)c(N)c1 | -21% | 10% | 3% | 10% | 28µM* | -16%
Cc1ccc(/C=N/c2sc3c(c2C#N)CCC3)s1 | -22% | -25% | 2µM* | -4% | 25µM* | ?
CC(=O)c1sc(C(=O)O)c(-c2ccco2)c1-c1ccco1 | · | 1% | -9% | 6% | 3% | -2%
CCCOC(=O)c1ccc(NC(=O)C2C3C=CC(O3)C2C(=O)O)cc1 (stereo unspecified) | ? | 7% | -11% | 1% | 1.8µM* | -6%
COc1ccc(OC)c(S(=O)(=O)N2CCC(C(=O)N3CCOCC3)CC2)c1 | · | -7% | -6% | -10% | -15% | -23%
N=C(N)SCc1cccc(-c2nc3ccccc3c(=O)o2)c1 | -1% | · | · | · | -8%[13.5 µM] | ·
CC(=O)Nc1ccc(NC(=O)C2CCCN2/C=C/C(=O)C(F)(F)F)cc1 (stereo unspecified) | · | -9% | -5% | -6% | 5% | 3%
CCCc1cnc2c(c1SCC(=O)Nc1ccc([N+](=O)[O-])cc1)c(=O)n(C)c(=O)n2C | · | -13% | -14% | -9% | · | ·
CCOCC(=O)Nc1cccc(NC(C)=O)c1 | -8% | 5% | 5% | -4% | 5% | 4%
Cc1ccc(C(=O)OCC(=O)Nc2cc(F)ccc2F)cc1NC(=O)c1ccco1 | -17% | -11% | -11% | -7% | -4% | 20%
COC(=O)c1ccc2c(=O)n(CCCN3CCOCC3)c(=S)[nH]c2c1 | -10% | -4% | -7% | 4% | ? | -6%
COc1cccc(NC(=O)c2cn(C3CCCCC3)c(=O)c3c2c2ccccc2n3C)c1 | · | -16% | -10% | -7% | · | ·
O=C(O)CCn1cc(/C=C2\NC(=S)N(c3ccccc3)C2=O)c(-c2ccc(Br)cc2)n1 | · | -15% | -15% | 2% | -6% | 3%
Cc1ccc(-n2nc(C(=O)N(C)c3ccccc3Cl)c3c4ccccc4n(C)c3c2=O)cc1 | · | -14% | -4% | ? | · | ·
CCCCNC(=S)N/N=C1\C(=O)c2cccc3cccc1c23 | -6% | -24% | -14% | 0% | 13µM* | 12%
CC(O)CNc1nc2ccccc2n1CC(=O)N1CCN(Cc2ccccc2)CC1 (stereo unspecified) | · | -4% | -5% | 6% | -2% | -4%
CC(=O)OCC(=O)NCc1ccc2c(c1)OCO2 | 20µM* | 0% | -4% | -5% | 10% | -2%
